In PubChem BioAssay (NCATS):
Values joined by “and” are separate entries in the source; they are usually repeats but may differ in a detail not shown here. Identical values can stand only once. Results filed as inconclusive are left out. A call without a number means that no potency is given here. Active and inactive are the calls of the source. Unless noted, calls follow the shape of the full dose curve.

Key:
[1] = qHTS for Inhibitors of the Functional Ribonucleoprotein Complex (vRNP) of Lassa (LASV) Arenavirus: LASV Primary Screen - GLuc reporter signal (AID 1347082; calls by dose curve; tested in HEK293 reporter line; also: nearly all actives have a fitted effect of over 60% in size)
[2] = qHTS for Inhibitors of the Functional Ribonucleoprotein Complex (vRNP) of Lassa (LASV) Arenavirus: Viability assay - alamar blue signal for LASV Primary Screen (AID 1347083; calls by dose curve; tested in HEK293 reporter line; also: nearly all actives have a fitted effect of over 80% in size)
[3] = qHTS for Inhibitors of the Functional Ribonucleoprotein Complex (vRNP) of Lymphocytic Choriomeningitis Arenaviruses (LCMV): Viability assay - alamar blue signal for LCMV Primary Screen (AID 1347085; calls by dose curve; tested in HEK293 reporter line; also: nearly all actives have a fitted effect of over 80% in size)
[4] = molecular target: Nucleoprotein (Lymphocytic choriomeningitis virus (strain Armstrong)) (UniProt P09992); assay: qHTS for Inhibitors of the Functional Ribonucleoprotein Complex (vRNP) of Lymphocytic Choriomeningitis Arenaviruses (LCMV): LCMV Primary Screen - GLuc reporter signal (AID 1347086); also: nearly all actives have a fitted effect of over 70% in size
[5] = Primary qHTS for Huh7 cytotoxicity: counterscreen for inhibitors of MERS-S pseudotyped particle cell entry (AID 1479147); details: outcome: dose series up to 57.1 µM unless noted
[6] = Primary qHTS for inhibitors of MERS-S pseudo-typed particle cell entry (AID 1479149); also: nearly all actives have a fitted effect of over 60% in size
[7] = Primary qHTS for Vero E6 cytotoxicity: counterscreen for inhibitors of SARS-S pseudo-typed particle cell entry (AID 1479150); details: outcome: dose series up to 57.1 µM unless noted
[8] = Cytotoxicity counterscreen for inhibitors of SARS-CoV-2 cell entry (AID 1645845); also: nearly all actives have a fitted effect of over 50% in size
How it was run: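 After a 15 min room-temperature ATPLite 1step step, luminescence reflected ATP remaining in HEK293-ACE2 cells exposed to compound for 1 h plus 48 h at 37 C, with percent activity set by cell and no-cell controls.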

[9] = Primary qHTS to identify inhibitors of SARS-CoV-2 cell entry (AID 1645846); details: activity change, negative = inhibition: at 57.1 µM (top of the series) unless noted; also: nearly all actives have a fitted effect of over 45% in size
How it was run: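 Data are normalized to wells receiving SARS-CoV-2-S pseudoparticles and those given bald particles. Entry signal was luciferase luminescence in stable hACE2 Expi293F cells, 48 hr post-infection, after 1 hr compound pretreatment.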

[10] = molecular target: Alpha-galactosidase (Coffea arabica) (UniProt Q42656); assay: Counterscreen for Glucocerebrosidase Inhibitors: qHTS Assay for Coffee Bean alpha-Galactosidase at pH 4.5 (AID 957; active = well fitted curve in the direction sought with a large enough effect; an effect the other way counts as inactive or inconclusive)
How it was run: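 Enzyme is added first (2 nM final), then compounds titrated from 0.7 nM to 77 uM, then 80 uM 4-methylumbelliferyl alpha-D-galactopyranoside; after 20 min at room temperature a pH 10 NaOH/glycine stop precedes fluorescence reading at 365/440 nm.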

[11] = molecular target: Alpha-galactosidase (Coffea arabica) (UniProt Q42656); assay: Counterscreen for Glucocerebrosidase Inhibitors: qHTS Assay for Coffee Bean alpha-Galactosidase at pH 5.9 (AID 998; active = well fitted curve in the direction sought with a large enough effect; an effect the other way counts as inactive or inconclusive)
How it was run: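 In 50 mM citric acid pH 5.9 with 0.005% Tween-20, coffee bean enzyme hydrolyses 80 uM 4-MU alpha-D-galactopyranoside over 20 min at RT. Activity is normalized to controls; AC50 comes from Hill-modelled concentration-response data.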

[12] = Validation screen for inhibitors of Lassa infection (AID 463096)
[13] = Inducers of the Endoplasmic Reticulum Stress Response (ERSR) in human glioma: Validation (AID 504836; active = well fitted curve in the direction sought with a large enough effect; an effect the other way counts as inactive or inconclusive)
How it was run: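 Stably transfected U87-MG human glioma cells carrying a GRP78-based luminescent sensor were seeded at 1000 cells/well, pin-dosed with compounds and incubated 16 h. Luciferase reagent was then added, and end-point luminescence was read after 10 min at room temperature.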

[14] = Confirmatory qHTS for VERO E6 Cytotoxicity Assay: Counterscreen for SARS-CoV-2 CPE Assay (AID 1508605); also: nearly all actives have a fitted effect of over 60% in size
[15] = VSVG counterscreen qHTS to identify inhibitors of SARS-CoV-2 cell entry (AID 1645847); also: potency is read from the fitted curve at half-maximal effect; nearly all actives have a fitted effect of over 65% in size
How it was run: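 Counterscreen using VSV-G (not spike) pseudotyped MLV particles on ACE2-expressing Expi293F cells after 1 h compound preincubation; infection ran 48 h at 37 °C. Data normalized to VSV-G PP and bald-PP wells.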

Sequence of Alpha-galactosidase (Coffea arabica) (Q42656 whole entry, looked up): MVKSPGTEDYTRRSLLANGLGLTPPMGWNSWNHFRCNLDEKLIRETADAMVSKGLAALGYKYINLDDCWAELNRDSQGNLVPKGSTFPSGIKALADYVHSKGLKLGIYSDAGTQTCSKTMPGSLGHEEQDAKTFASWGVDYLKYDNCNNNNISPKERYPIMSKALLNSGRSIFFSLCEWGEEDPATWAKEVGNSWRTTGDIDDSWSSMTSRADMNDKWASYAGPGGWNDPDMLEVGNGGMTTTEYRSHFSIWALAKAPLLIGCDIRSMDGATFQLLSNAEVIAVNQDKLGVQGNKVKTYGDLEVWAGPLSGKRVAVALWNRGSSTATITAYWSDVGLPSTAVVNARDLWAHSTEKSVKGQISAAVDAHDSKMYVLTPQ
Sequence of Nucleoprotein (Lymphocytic choriomeningitis virus (strain Armstrong)) (P09992 whole entry, looked up): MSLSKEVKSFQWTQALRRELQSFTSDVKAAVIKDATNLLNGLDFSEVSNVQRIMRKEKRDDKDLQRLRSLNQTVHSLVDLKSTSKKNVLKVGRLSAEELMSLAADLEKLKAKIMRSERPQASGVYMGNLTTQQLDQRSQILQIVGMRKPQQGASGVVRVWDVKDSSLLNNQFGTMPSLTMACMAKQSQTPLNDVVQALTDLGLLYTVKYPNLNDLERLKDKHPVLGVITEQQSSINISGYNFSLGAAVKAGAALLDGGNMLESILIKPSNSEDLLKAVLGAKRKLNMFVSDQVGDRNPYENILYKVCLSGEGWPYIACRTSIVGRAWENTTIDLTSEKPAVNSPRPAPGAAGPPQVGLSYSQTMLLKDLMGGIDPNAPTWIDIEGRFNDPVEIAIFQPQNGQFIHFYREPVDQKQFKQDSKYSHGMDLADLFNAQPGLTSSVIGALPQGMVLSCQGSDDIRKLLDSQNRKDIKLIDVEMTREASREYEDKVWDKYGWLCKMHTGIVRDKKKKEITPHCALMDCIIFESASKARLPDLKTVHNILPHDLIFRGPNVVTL

**Q.** What does the source list for `COc1ccc(-n2nc(C(N)=O)c3c2C(=O)N(c2ccc(N4CCCCC4=O)cc2)CC3)cc1`?
**A.** Potency [1]: inactive; Potency [2]: inactive; Potency [3]: inactive; Potency [4]: inactive; outcome [5]: inactive; Potency [6]: inactive; outcome [7]: inactive; Potency [8]: inactive; Potency [9]: inactive

**Q.** Which results are given for `O=S(=O)(c1cccc2c(Cl)cccc12)N1CCCNCC1`?
**A.** outcome [10]: inactive; outcome [11]: inactive; Potency [12]: inactive; outcome [13]: inactive; Potency [1]: inactive; Potency [2]: inactive; Potency [3]: inactive; Potency [4]: inactive; Potency [14]: inactive

**Q.** What does the source list for `N#CC(c1ccc(Cl)cc1)c1c(Cl)cc(-n2ncc(=O)[nH]c2=O)cc1Cl` (stereo not given)?
**A.** Potency [1]: inactive; Potency [2]: inactive; Potency [3]: inactive; Potency [4]: inactive; outcome [5]: inactive; outcome [7]: inactive; Potency [8]: inactive; Potency [15]: 21.5 µM (active)

**Q.** With `C[C@H]1COc2c(N3CCN(C)CC3)c(F)cc3c(=O)c(C(=O)O)cn1c23` as the compound, how does the Potency [1] read?
**A.** inactive

**Q.** And the Potency [2]?
**A.** inactive

**Q.** And the Potency [3]?
**A.** inactive

**Q.** And the Potency [4]?
**A.** inactive

**Q.** What about the outcome [5] of the same compound?
**A.** inactive

**Q.** What about the Potency [6] of the same compound?
**A.** inactive

**Q.** And the outcome [7]?
**A.** inactive

**Q.** And the Potency [8]?
**A.** inactive

**Q.** What about the activity change, negative = inhibition [9] of the same compound?
**A.** -10.7% and -28.1%

**Q.** Which outcome [13] does the source give for `Clc1ccc2c(c1)N=C(N1CCNCC1)c1ccccc1N2` here?
**A.** inactive

**Q.** What about the Potency [1] of the same compound?
**A.** inactive

**Q.** And the Potency [2]?
**A.** inactive

**Q.** And the Potency [3]?
**A.** inactive

**Q.** What about the Potency [4] of the same compound?
**A.** inactive

**Q.** What about the Potency [14] of the same compound?
**A.** inactive

**Q.** With `O=C(O)c1nc(=O)[nH]c(=O)[nH]1` as the compound, how does the Potency [1] read?
**A.** inactive

**Q.** And the Potency [2]?
**A.** inactive

**Q.** And the Potency [3]?
**A.** inactive

**Q.** What about the Potency [4] of the same compound?
**A.** inactive

**Q.** What about the outcome [5] of the same compound?
**A.** inactive [at 0.573 µM]

**Q.** What about the outcome [6] of the same compound?
**A.** inactive [at 0.573 µM]

**Q.** And the activity change, negative = cytotoxicity [7]?
**A.** 2.99% [at 0.573 µM] (inactive)

**Q.** And the Potency [8]?
**A.** inactive

**Q.** What about the activity change, negative = inhibition [9] of the same compound?
**A.** -18.6% [at 27.1 µM]

**Q.** And the outcome [9]?
**A.** inactive [at 0.702 µM]

**Q.** For `CCCCCCCCCCCCCCCC(=O)O[C@@H]1CC(C)=C(/C=C/C(C)=C/C=C/C(C)=C/C=C/C=C(C)/C=C/C=C(C)/C=C/C2=C(C)C[C@@H](OC(=O)CCCCCCCCCCCCCCC)CC2(C)C)C(C)(C)C1`, which Potency [1] is on record?
**A.** inactive

**Q.** And the Potency [2]?
**A.** inactive

**Q.** What about the Potency [3] of the same compound?
**A.** inactive

**Q.** What about the Potency [4] of the same compound?
**A.** inactive

**Q.** And the outcome [5]?
**A.** inactive

**Q.** What about the Potency [6] of the same compound?
**A.** inactive

**Q.** What about the outcome [7] of the same compound?
**A.** inactive

**Q.** What about the Potency [8] of the same compound?
**A.** inactive

**Q.** Which outcome [10] does the source give for `O=S(=O)(c1cccc2c(I)cccc12)N1CCCNCC1` here?
**A.** inactive

**Q.** And the outcome [11]?
**A.** inactive

**Q.** And the Potency [12]?
**A.** inactive

**Q.** What about the Potency [1] of the same compound?
**A.** inactive

**Q.** What about the Potency [2] of the same compound?
**A.** inactive

**Q.** And the Potency [3]?
**A.** inactive

**Q.** What about the Potency [4] of the same compound?
**A.** inactive

**Q.** And the Potency [14]?
**A.** inactive

**Q.** And the Potency [8]?
**A.** inactive

**Q.** What about the activity change, negative = inhibition [9] of the same compound?
**A.** -29.1%

**Q.** Which Potency [1] does the source give for `CCCNS(=O)(=O)Nc1ncnc(OCCOc2ncc(Br)cn2)c1-c1ccc(Br)cc1` here?
**A.** inactive

**Q.** What about the Potency [2] of the same compound?
**A.** inactive

**Q.** What about the Potency [3] of the same compound?
**A.** inactive

**Q.** And the Potency [4]?
**A.** inactive

**Q.** What about the outcome [5] of the same compound?
**A.** inactive

**Q.** What about the Potency [6] of the same compound?
**A.** inactive

**Q.** And the outcome [7]?
**A.** inactive

**Q.** And the Potency [8]?
**A.** inactive

**Q.** With `N[C@@H](CC(=O)N1CCn2c(nnc2C(F)(F)F)C1)Cc1cc(F)c(F)cc1F` as the compound, how does the Potency [1] read?
**A.** inactive

**Q.** And the Potency [2]?
**A.** inactive

**Q.** What about the Potency [3] of the same compound?
**A.** inactive

**Q.** What about the Potency [4] of the same compound?
**A.** inactive

**Q.** What about the outcome [5] of the same compound?
**A.** inactive

**Q.** What about the Potency [6] of the same compound?
**A.** inactive

**Q.** What about the outcome [7] of the same compound?
**A.** inactive

**Q.** What about the Potency [8] of the same compound?
**A.** inactive

**Q.** And the activity change, negative = inhibition [9]?
**A.** -27.8%

**Q.** With `CC(O)[C@H]1CC[C@H]2[C@@H]3CC[C@@H]4C[C@@H](O)CC[C@]4(C)[C@H]3CC[C@]12C` (stereo not given in full) as the compound, how does the Potency [1] read?
**A.** inactive

**Q.** And the Potency [2]?
**A.** inactive

**Q.** And the Potency [3]?
**A.** inactive

**Q.** What about the Potency [4] of the same compound?
**A.** inactive

**Q.** And the outcome [5]?
**A.** inactive [at 114 µM]

**Q.** And the Potency [6]?
**A.** inactive

**Q.** What about the outcome [7] of the same compound?
**A.** inactive [at 114 µM]

**Q.** What about the Potency [8] of the same compound?
**A.** inactive

**Q.** What about the activity change, negative = inhibition [9] of the same compound?
**A.** -11.6% [at 114 µM]
